High-throughput results deposited in PubChem by National Center for Advancing Translational Sciences (NCATS).
Hits are enriched below; roughly 10% of the tested compounds scored in any of these assays.
MCF10A rerep: A quantitative high throughput screen for small molecules that induce DNA re-replication in MCF 10a normal breast cells. MCF 10A DNA re-replication, Hoechst nuclear intensity, 48 h. 350,000 compounds, 2.9% hits. Potency, µM (titrated, usually from 46.1 µM), usual class: activators; also: nearly all actives have a fitted effect of over 50% in size
Gal4-VP16 FLuc: VP16 counterscreen qHTS for inhibitors of ROR gamma transcriptional activity; Drosophila S2 Gal4-VP16 UAS-luciferase, luminescence, 20 h; 310,000 compounds, 3.5% hits; Potency, µM (series often up to 53.6 µM), most hits filed as inhibitors; AID 2546, 2010;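 also: Gal4-VP16 expression switched on by copper sulfate through the metallothionein promoter; nearly all actives have a fitted effect of over 50% in size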
RORg inh: qHTS for inhibitors of ROR gamma transcriptional activity; Drosophila S2 Gal4-RORgamma UAS-luciferase reporter, 20 h; Nuclear receptor ROR-gamma (Mus musculus), P51450; Potency, µM (top dose mostly 53.6 µM), hits mostly inhibitors; 310,000 compounds, 5.4% hits; also: nearly all actives have a fitted effect of over 60% in size
Target sequence (P51450 whole entry, looked up, the tested form may be a part): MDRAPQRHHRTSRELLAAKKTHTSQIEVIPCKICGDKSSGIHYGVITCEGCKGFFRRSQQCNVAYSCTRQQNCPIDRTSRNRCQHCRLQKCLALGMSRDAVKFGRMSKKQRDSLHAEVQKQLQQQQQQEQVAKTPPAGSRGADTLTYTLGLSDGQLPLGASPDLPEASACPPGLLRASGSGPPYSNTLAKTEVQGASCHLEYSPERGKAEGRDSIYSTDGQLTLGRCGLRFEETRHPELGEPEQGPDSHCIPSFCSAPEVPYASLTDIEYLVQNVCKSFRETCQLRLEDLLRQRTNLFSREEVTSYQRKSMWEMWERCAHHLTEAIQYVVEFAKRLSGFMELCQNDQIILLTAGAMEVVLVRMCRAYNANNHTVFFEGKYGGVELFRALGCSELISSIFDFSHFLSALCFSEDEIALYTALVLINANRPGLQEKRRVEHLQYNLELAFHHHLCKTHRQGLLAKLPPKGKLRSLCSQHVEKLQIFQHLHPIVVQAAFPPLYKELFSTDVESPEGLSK
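Read-out: Photinus luciferase luminescence; inhibitors lower reporter signal. Insect Schneider cells with Gal4-ROR gamma fusion under metallothionein promoter, UAS reporter; 700 uM final copper sulfate induction, 20 hr, ambient temperature.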
SW480 rereplic: A quantitative high throughput screen for small molecules that induce DNA re-replication in SW480 colon adenocarcinoma cells. SW480 DNA re-replication, Hoechst DNA content imaging, 48 h. AID 624297, 2012. Potency, µM (series often up to 46.1 µM), hits mostly activators. 340,000 compounds, 1.8% hits; also: nearly all actives have a fitted effect of over 55% in size
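250 cells/well; 23 nL cpd via pin tool; 48 hr, 37 C, 5% CO2; Hoechst 40 min; imager read of total nuclear intensity, ex 405/em 500-530 nm.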
ELG1 repair inh: qHTS screen for small molecules that inhibit ELG1-dependent DNA repair in human embryonic kidney (HEK293T) cells expressing luciferase-tagged ELG1. Potency, µM (titrated, usually from 46.1 µM), usual class: inhibitors. AID 504467, 2011. HEK293T ELG1-luciferase reporter, luminescence, 16 h; DNA damage induced by 5-fluorouridine. 330,000 compounds, 2.3% hits; also: nearly all actives have a fitted effect of over 55% in size
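DMSO vehicle served as the neutral condition. Each well held 2,000 cells given 5-fluorouridine plus compound; after 16 hr at 37 °C/5% CO2, ONE-Glo was added and luciferase measured 30 min later.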
Large screens that a line does not name were inactive. Calls follow the shape of the dose curve; as a rule, active = well fitted curve in the direction sought with a large enough effect; inconclusive = small, poorly fitted or top-dose-only effect, or another doubt; inactive = no such curve, though single readings can be large; an effect the other way counts as inactive or inconclusive.

Cc1ccc(-c2nn(C)c(=O)c3ccccc23)cc1CNC(=O)c1ccccc1	Gal4-VP16 FLuc inconclusive, ELG1 repair inh 16µM
CSc1ccc(C(=O)NC2CCSc3ccccc32)cc1 (stereo unspecified)	MCF10A rerep inconclusive
O=C(NCCc1csc(-c2cccnc2)n1)c1cccc(Cl)c1	ELG1 repair inh inconclusive
O=C(Nc1ccccc1)c1ccc(Br)c(S(=O)(=O)Nc2ccccn2)c1	none
Cn1cccc1-c1cc(C(=O)N/N=C/c2ccc(Cl)cc2)[nH]n1	MCF10A rerep inconclusive
N#CCCN(Cc1cccnc1)C(=S)NC1CC2C=CC1C2 (stereo unspecified)	ELG1 repair inh inconclusive
Cc1nc(NC(=O)c2ccc(Cl)cc2)nc2cc3c(cc12)OCO3	none
COc1ccc(C(=O)NCC(=O)N/N=C/c2cccc(OC(=O)c3ccco3)c2)cc1OC	MCF10A rerep 3.3µM
CCC(C)c1ccc(S(=O)(=O)N2CCN(c3ccccn3)CC2)cc1 (stereo unspecified)	MCF10A rerep inconclusive
O=C(NC(=S)Nc1ccc(O)cc1)c1ccccc1Cl	ELG1 repair inh inconclusive
Cc1ccc(NC(=O)CCc2nnc3ccc(N4CCOCC4)nn23)cc1C	none
N#Cc1ccc(/C=N/NC(=S)Nc2ccc(S(=O)(=O)N3CCOCC3)cc2)cc1	Gal4-VP16 FLuc inconclusive, RORg inh 1.8µM
CCCCCCOc1ccc(NC(=O)CC2C(=O)N(CC)C(=S)N2Cc2ccco2)cc1 (stereo unspecified)	MCF10A rerep 18.4µM, Gal4-VP16 FLuc inconclusive, RORg inh inconclusive, SW480 rereplic inconclusive, ELG1 repair inh inconclusive
NC(=S)N/N=C/c1ccc(-c2ccc([N+](=O)[O-])cc2)o1	Gal4-VP16 FLuc inconclusive, RORg inh 7.08µM, SW480 rereplic inconclusive
CNC(=O)NC(=O)CSc1nc2cc(C(=O)OC)ccc2c(=O)n1-c1ccccc1	MCF10A rerep inconclusive, Gal4-VP16 FLuc 22.4µM
Oc1cccc(/C=N/n2c(C3CCCCC3)n[nH]c2=S)c1	RORg inh inconclusive
FC(F)(F)c1cccc(N2CCN(C(=S)NCC3CCCO3)CC2)c1 (stereo unspecified)	MCF10A rerep inconclusive, Gal4-VP16 FLuc inconclusive, ELG1 repair inh 20.6µM
Cc1ccc(C(=O)NCCc2nnc3ccc(NCCCN4CCOCC4)nn23)cc1	RORg inh inconclusive
Cc1ccc(C(=O)Oc2ccc(Cl)c3cccnc23)cc1[N+](=O)[O-]	MCF10A rerep inconclusive, Gal4-VP16 FLuc 3.5µM, RORg inh 1.6µM, SW480 rereplic inconclusive, ELG1 repair inh inconclusive
C=CCn1cc(/C=N\NC(=O)c2cc3c(ccc4ccccc43)o2)c2ccccc21	RORg inh 5.6µM, ELG1 repair inh inconclusive
Cc1cc(C)cc(NC(=O)c2cc(S(=O)(=O)NCc3ccco3)ccc2F)c1	MCF10A rerep inconclusive, Gal4-VP16 FLuc 10µM, SW480 rereplic inconclusive
O=C(/C=C/c1ccco1)c1ccc(NC(=O)C23CC4CC(CC(C4)C2)C3)cc1	MCF10A rerep inconclusive, Gal4-VP16 FLuc inconclusive
CC(=O)c1ccc(N2CCN(S(=O)(=O)c3cn(C)c(C)n3)CC2)cc1	none
COc1ccc(OCC(=O)N2N=C(C(F)F)CC2(O)C(F)F)cc1 (stereo unspecified)	none
CC1=NN(c2ccc(Cl)cc2)C(=O)C1	MCF10A rerep inconclusive, Gal4-VP16 FLuc inconclusive, ELG1 repair inh inconclusive
Cc1cc(=O)[nH]c(SCCOc2ccc3c(c2)CCC3)n1	MCF10A rerep inconclusive, SW480 rereplic 1.84µM (no result: ELG1 repair inh)
CC1CCCCC1NC(=O)CCCN1C(=O)c2ccccc2C1=O (stereo unspecified)	none (no result: Gal4-VP16 FLuc, RORg inh)
CC(C)(CO)NCc1cccs1	SW480 rereplic 1.3µM
OCC1(Cc2ccc(Cl)cc2)CCN(Cc2ccccc2F)CC1	none
CCOC(=O)/C(=N/Nc1ccccc1)Sc1nnc(CCc2ccccc2)n1-c1ccccc1	Gal4-VP16 FLuc 7.08µM, RORg inh 4.47µM
